p53ts 32C tox: qHTS Screen for Compounds that Selectively Target Cancer Cells with p53 Mutations: Cytotoxicity of p53ts Cells at the Permissive Temperature. hit rate 0.93% among 130,000. Potency, µM (series often up to 46.1 µM), most hits filed as cytotoxic. H1299-p53A138V at 32C, ATP luminescence viability, 24 h; further: nearly all actives have a fitted effect of over 55% in size
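ATP-content luminescence (ATPlite) read-out after 24 h compound exposure at 32C in H1299-p53A138V cells (600/well). Tested up to 46 uM. Normalized to DMSO (0%) and 100 uM tamoxifen (100% killing); Hill-fit AC50.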
Luciferase inh: qHTS Assay for Inhibitors of Firefly Luciferase; purified firefly luciferase, luminescence, 8 min; hit rate 2.2% among 72,000; Potency, µM (doses to about 57.1 µM), usual class: inhibitors; Luciferin 4-monooxygenase (Photinus pyralis), P08659; further: nearly all actives have a fitted effect of over 40% in size
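Inhibition of light generation by firefly luciferase from ATP and luciferin was profiled with concentration-response curves per sample, ATP held at 10 uM within the enzyme's linear range. Plates were read by luminescence after an 8-minute ambient incubation.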
p53ts 39C tox: qHTS Screen for Compounds that Selectively Target Cancer Cells with p53 Mutations: Cytotoxicity of p53ts Cells at the Nonpermissive Temperature. H1299-p53A138V viability at 39C, ATP luminescence, 24 h. Potency, µM (titrated, usually from 46.1 µM), most hits filed as cytotoxic. hit rate 1.5% among 130,000; further: nearly all actives have a fitted effect of over 55% in size
Hits are given with their value; [ ] = dose if it differs, or a comment. Most compounds without a hit are left out; they make up all but 2.5% or so of the library. The call rests on the fitted dose curve; in most records, active means well fitted curve in the direction sought with a large enough effect; inconclusive means small, poorly fitted or top-dose-only effect, or another doubt; inactive means no such curve, though single readings can be large; an effect the other way counts as inactive or inconclusive.

Results for CCc1nnc(NC(=O)c2nc(SCc3ccccc3F)ncc2Cl)s1 ?
p53ts 32C tox: inactive; p53ts 39C tox: inactive

What do the screens show for `CCOC(=O)c1cccc(NC(=O)c2cc3cc4cc(OC)ccc4nc3s2)c1`?
p53ts 32C tox: inactive; p53ts 39C tox: inactive

How did Cc1ccc(N=Cc2nc(-c3ccco3)oc2O)cc1 do in these assays?
p53ts 32C tox: inactive; Luciferase inh: 16µM; p53ts 39C tox: inactive

Results for N#CCCn1c(=O)c(-c2cc(F)cc(F)c2)nc2cnc(N3CCOCC3)nc21 ?
p53ts 32C tox: inactive; Luciferase inh: inactive[11.4 µM]; p53ts 39C tox: inactive

How did Cc1ccc(CNC(=O)CSc2c(C(C)C)cnc3c2c(=O)n(C)c(=O)n3C)cc1 do in these assays?
p53ts 32C tox: inactive; p53ts 39C tox: inactive

Results for CCN(CC)CCCN1C(=O)c2oc3ccccc3c(=O)c2C1c1cccnc1 (stereo not drawn) ?
p53ts 32C tox: inactive; Luciferase inh: inactive; p53ts 39C tox: inactive

How did COc1ccccc1-c1ccc(NC2CCCCC2)nn1 do in these assays?
p53ts 32C tox: inconclusive; Luciferase inh: 13µM; p53ts 39C tox: inconclusive

Results for CC(=O)OC[C@@H]1O[C@H](C/C=N\OC[C@@H](O)COCc2ccco2)C=C[C@@H]1OC(C)=O ?
p53ts 32C tox: inactive[9.22 µM]; Luciferase inh: inactive[11.4 µM]; p53ts 39C tox: inactive[9.22 µM]

What do the screens show for `O=C(CSc1ncc(-c2ccccc2)n1CC1CCCO1)N1CCCCC1` (stereo not drawn)?
p53ts 32C tox: inactive; Luciferase inh: inactive; p53ts 39C tox: inactive

What do the screens show for `COc1ccccc1-c1cc(-c2cc(Cl)ccc2O)n[nH]1`?
Luciferase inh: inactive

What do the screens show for `O=S(=O)(Nc1cccc(-c2ccc(N3CCCCC3)nn2)c1)c1ccc(Cl)s1`?
p53ts 32C tox: 10µM; p53ts 39C tox: 5.01µM

What do the screens show for `Clc1ccc(C2=Nn3c(nnc3-c3n[nH]c4c3CCC4)SC2)cc1Cl`?
p53ts 32C tox: inactive; Luciferase inh: inactive; p53ts 39C tox: 13µM

How did COC(=O)/C=c1/sc2n(c1=O)CCN=2 do in these assays?
p53ts 32C tox: inactive; Luciferase inh: inactive; p53ts 39C tox: inactive

What do the screens show for `NC(=O)c1ccccc1N/C=C/C(=O)c1cccs1`?
p53ts 32C tox: 11µM; p53ts 39C tox: inconclusive

Results for COc1ccccc1CNc1ncnc2ccc(-c3ccc(C(=O)N(C)C)cc3)cc12 ?
p53ts 32C tox: inactive; Luciferase inh: inactive[2.29 µM]; p53ts 39C tox: inactive

What do the screens show for `CCCn1c(-c2ccc(F)cc2)nc2c(NCCN(C)C)nc(C)nc21`?
p53ts 32C tox: inactive; p53ts 39C tox: inactive

How did c1ccc(Nc2nc3ccccc3[nH]2)nc1 do in these assays?
p53ts 32C tox: inactive; Luciferase inh: 20µM; p53ts 39C tox: inactive

Results for C[Si](C)(C)Cl ?
p53ts 32C tox: inactive[1.84 µM]; p53ts 39C tox: inactive

Results for Cc1ccc2nc(C3CCN(C(=O)NCc4ccccc4)CC3)[nH]c2c1 ?
p53ts 32C tox: inactive; Luciferase inh: inactive; p53ts 39C tox: inactive

How did COc1ccc(OC)c(S(=O)(=O)Nc2ccc(C(N)=O)cc2)c1 do in these assays?
p53ts 32C tox: inactive; Luciferase inh: inactive; p53ts 39C tox: inactive

Results for Cn1c(=O)c2c(nc(CN3CCN(c4ccccc4)CC3)n2Cc2ccccc2Cl)n(C)c1=O ?
p53ts 32C tox: inactive; Luciferase inh: inactive; p53ts 39C tox: inactive

Results for CC1CCCN(Cc2nc3c(c(=O)n(C)c(=O)n3C)n2Cc2c(F)cccc2Cl)C1 (stereo not drawn) ?
p53ts 32C tox: inactive; Luciferase inh: 6.3µM; p53ts 39C tox: inactive

How did O=C1OC2(c3cc(Br)c(O)c(Br)c3Oc3c2cc(Br)c(O)c3Br)c2c(Cl)c(Cl)c(Cl)c(Cl)c21 do in these assays?
p53ts 32C tox: inactive[1.84 µM]; p53ts 39C tox: inactive

What do the screens show for `CN(Cc1ccco1)c1ccnc(-c2cccc(NS(C)(=O)=O)c2)n1`?
p53ts 32C tox: inactive; Luciferase inh: inactive[2.29 µM]; p53ts 39C tox: inconclusive

Results for O=C(Nc1ccc2nc3ccccc3nc2c1)c1ccccc1 ?
p53ts 32C tox: inconclusive; p53ts 39C tox: 10µM

How did CC(C)C(=O)N[C@H]1CCCN1C(=O)/C=C\c1ccccc1 do in these assays?
p53ts 32C tox: inactive[9.22 µM]; Luciferase inh: inactive[11.4 µM]; p53ts 39C tox: inactive[9.22 µM]

What do the screens show for `OCC1OC(/C=C\c2ccccc2)C=CC1Oc1ccc2c(c1)OCO2` (stereo not drawn)?
p53ts 32C tox: inactive[9.22 µM]; p53ts 39C tox: inconclusive

What do the screens show for `Cc1ccc(-c2nc3ncccc3o2)cc1NC(=O)c1cc2ccccc2o1`?
p53ts 32C tox: inactive; Luciferase inh: inactive; p53ts 39C tox: inactive

Results for CO[C@@H]1COC(=O)[C@H]2CCCN2C(=O)C/C=C\[C@@H](C)[C@H](OC)COC(=O)[C@H]2CCCN2C(=O)C/C=C\[C@H]1C ?
p53ts 32C tox: inactive[9.22 µM]; Luciferase inh: inactive[11.4 µM]; p53ts 39C tox: inactive[9.22 µM]

Source: PubChem BioAssay
